From PubChem BioAssay (Tox21)
Results filed as inconclusive are left out. Active and inactive are the calls of the source. Unless noted, the call rests on the fitted dose curve.

Assays:
[1] = Nuclear factor erythroid 2-related factor 2/antioxidant responsive element (Nrf2/ARE) small molecule agonists: qHTS cell viability counter screen in human keratinocytes (AID 1919968; active means well fitted curve in the direction sought with a large enough effect in the repeat runs; an effect the other way counts as inactive or inconclusive; further: nearly all actives have a fitted effect of over 55% in size)
How it was run: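 Measured as CellTiter-Fluor fluorescence, this readout tracks cytotoxicity in the same wells as the ARE-luciferase screen. HaCaT reporter cells (1,500/well) received compounds after a 5 h pre-incubation and were exposed for 23 h.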

[2] = Nuclear factor erythroid 2-related factor 2/antioxidant responsive element (Nrf2/ARE) small molecule agonists: luciferase reporter gene qHTS assay in human keratinocytes (AID 1919969); further: nearly all actives have a fitted effect of over 35% in size
[3] = biological target: Gonadotropin-releasing hormone receptor (Homo sapiens) (UniProt P30968); assay: Human gonadotropin-releasing hormone receptor (GnRHR) small molecule agonists, calcium flux assay in GnRHR-HEK293 cells (AID 1920063); further: nearly all actives have a fitted effect of over 35% in size
How it was run: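 Fluorescence kinetics (480 nm excitation, 540 nm emission; 3 min, 1 s steps) report calcium mobilisation in human GnRHR-HEK293 cells in agonist mode. Dye incubation: 1 h, 37 C.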

[4] = biological target: KiSS-1 receptor (Homo sapiens) (UniProt Q969F8); assay: Human kisspeptin (KISS1R) small molecule agonists, calcium flux assay in KISS1R-HEK293 cells (AID 1920064; active means well fitted curve in the direction sought with a large enough effect in the repeat runs; an effect the other way counts as inactive or inconclusive)
How it was run: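 Measures KISS1R agonism through calcium-sensitive dye fluorescence in stably transfected HEK293 cells, read for 3 min after pin-tool compound delivery; 15-point titrations in triplicate.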

[5] = G protein-coupled receptor (GPCR) small molecule agonists, calcium flux assay: HEK293 wild type cell line counter screen (AID 1920065)
How it was run: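 Readout: fluorescence at 480 nm excitation/540 nm emission, sampled at 1 s intervals for 3 min. Cells had been cultured 18 h, then dye-loaded 1 h at 37 C before compound or ATP addition.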

[6] = p53 small molecule agonists, cell-based qHTS assay with human liver microsomes (AID 1963577);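 further: p53 response element beta-lactamase reporter cells with liver microsomes plus NADPH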
How it was run: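 With metabolic activation: human liver microsomes (0.5 mg/mL final) plus NADPH (0.5 mg/mL final) added alongside compounds to p53RE-bla cells; 16 h 37 C exposure; beta-lactamase read by LiveBLAzer fluorescence.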

[7] = p53 small molecule agonists, cell-based qHTS assay with rat liver microsomes (AID 1963578)
How it was run: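 Metabolic activation by rat liver microsomes and NADPH, each 0.5 mg/mL final, added right after compounds to p53RE-bla reporter cells (4,000/well, plated 5 h earlier). 16 h at 37 C, then LiveBLAzer substrate for 2 h at room temperature in the dark; fluorescence read-out.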

[8] = p53 small molecule agonists, cell-based qHTS assay with human liver microsomes: qHTS cell viability counter screen (AID 1963579); further: nearly all actives have a fitted effect of over 45% in size
How it was run: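 Metabolic activation used human liver microsomes and NADPH, both 0.5 mg/mL final, over 16 hours at 37 C on p53RE-bla cells (4,000/well). Cytotoxicity measured by CellTiter-Glo luminescence, 30 min at room temperature.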

[9] = p53 small molecule agonists, cell-based qHTS assay with rat liver microsomes: qHTS cell viability counter screen (AID 1963580); further: nearly all actives have a fitted effect of over 45% in size
How it was run: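 In HCT-116 cells carrying a p53 response element-bla reporter, compounds were metabolically activated in situ by rat liver microsomes with NADPH over 16 h. Cell ATP content then served as the cytotoxicity measure.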

[10] = p53 small molecule agonists, cell-based qHTS assay: qHTS cell viability counter screen (AID 1963581); further: nearly all actives have a fitted effect of over 45% in size
How it was run: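 In the same plates used for the p53 bla reporter, HCT-116 cells given compounds for 16 h at 37 C received CellTiter-Glo; luminescence was recorded 30 min later at room temperature.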

[11] = p53 small molecule agonists, cell-based qHTS assay (AID 1963582; active means well fitted activation curve with a large enough effect in the signal ratio in the repeat runs, not every such curve was filed as active; the % refers to the signal ratio)
How it was run: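 Compounds are pin-transferred in DMSO onto p53RE-bla cells and incubated 16 h at 37 C. The B/G FRET beta-lactamase substrate is then applied for 2 h at RT and fluorescence recorded.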

[12] = biological target: 5-hydroxytryptamine receptor 2A (Homo sapiens) (UniProt P28223); assay: 5-hydroxytryptamine receptor 2A (HTR2A) small molecule antagonists, cell-based qHTS assay (AID 1963586); further: nearly all actives have a fitted effect of over 45% in size
How it was run: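 Antagonist-mode intracellular calcium assay: DOI (4 nM) added after 5 min compound pre-incubation at room temperature to dye-loaded HTR2A-CHO cells. Fluorescence followed for 3 min, sampled every second.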

[13] = biological target: 5-hydroxytryptamine receptor 2A (Homo sapiens) (UniProt P28223); assay: 5-hydroxytryptamine receptor 2A (HTR2A) small molecule agonists, cell-based qHTS assay (AID 1963587); further: nearly all actives have a fitted effect of over 30% in size
How it was run: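 HTR2A-CHO cells, plated 18 h at 37 C/5% CO2, dye-loaded 1 h at 37 C; compounds in DMSO added by pin tool (agonist mode). Intracellular calcium flux read as kinetic fluorescence on FDSS over 2 min at 1 s intervals.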

[14] = biological target: Muscarinic acetylcholine receptor M1 (Homo sapiens) (UniProt P11229); assay: Cholinergic receptor muscarinic 1 (CHRM1) small molecule antagonists, cell-based qHTS assay (AID 1963588); further: nearly all actives have a fitted effect of over 40% in size
How it was run: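 CHRM1-CHO calcium-flux assay, antagonist mode. Cells were seeded 18 h, dye-loaded 1 h at 37 C and given compound for 5 min at RT, then acetylcholine was added at 50nM. FDSS fluorescence was read 3 min; 15 concentrations, three runs.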

[15] = biological target: Muscarinic acetylcholine receptor M1 (Homo sapiens) (UniProt P11229); assay: Cholinergic receptor muscarinic 1 (CHRM1) small molecule agonists, cell-based qHTS assay (AID 1963589); further: nearly all actives have a fitted effect of over 35% in size
How it was run: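 Each compound was tested at 15 concentrations across three independent runs on dye-loaded CHO cells stably expressing human CHRM1, reading intracellular calcium fluorescence kinetically at 1 sec intervals.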

[16] = cAMP Responsive Elements (CRE) small molecule agonists, cell-based qHTS assay (AID 1963590)
How it was run: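 Cell line: CRE-bla HEK 293T; medium DMEM/10% dialyzed FBS/0.1 mM NEAA/1 mM pyruvate/25 mM HEPES; 3 h compound exposure; beta-lactamase FRET readout after 2 h substrate loading at RT.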

[17] = cAMP Responsive Elements (CRE) small molecule antagonists, cell-based qHTS assay (AID 1963591; active means well fitted inhibition curve with a large enough effect in the signal ratio in the repeat runs, not every such curve was filed as active; the % refers to the signal ratio)
How it was run: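 Inhibition of NKH477-driven (0.25 uM final) CRE-beta-lactamase signal in HEK293T cells, 3 h compound exposure at 37 °C, detected by FRET substrate fluorescence.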

[18] = biological target: Beta-2 adrenergic receptor (Homo sapiens) (UniProt P07550); assay: Adrenergic beta2 receptor (ADRB2) small molecule antagonists, cell-based qHTS assay (AID 1963592); further: series mostly up to about 92 µM; nearly all actives have a fitted effect of over 50% in size
How it was run: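 Cells (CHO, stable ADRB2 overexpression) incubated 18-20hr at 37C; compounds added from DMSO; agonist mix (1nM isoproterenol, 100uM IBMX, 25uM Ro-20-1724) added; 0.5hr RT; d2-cAMP and anti-cAMP-cryptate added; 1hr RT; 665/615 nm read.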

[19] = biological target: D(2) dopamine receptor (Homo sapiens) (UniProt P14416); assay: Dopamine D2 receptor (DRD2) small molecule agonists, cell-based qHTS assay (AID 1963594); further: nearly all actives have a fitted effect of over 35% in size
How it was run: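 HEK293 cells stably expressing DRD2 were cultured 24 h at 37 C, then given Ro20-1724 (0.1 mM final) and compounds for 10 min at room temperature. NKH477 (200nM) was then added for 30 min. cAMP was read by HTRF.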

[20] = biological target: D(2) dopamine receptor (Homo sapiens) (UniProt P14416); assay: Dopamine D2 receptor (DRD2) small molecule antagonists, cell-based qHTS assay (AID 1963595; active means well fitted inhibition curve with a large enough effect in the signal ratio in the repeat runs, with a control signal flat; the % refers to the signal ratio)
How it was run: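 Human DRD2 antagonist qHTS measuring cAMP by HTRF. The cells are exposed to compound for 10 min, then to NKH477 (200 nM) and quinpirole (12 nM) for 30 min at RT, with Ro20-1724 (0.1 mM) present throughout.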

Measured: Potency

Beta-2 adrenergic receptor (Homo sapiens), sequence (P07550 whole entry, looked up): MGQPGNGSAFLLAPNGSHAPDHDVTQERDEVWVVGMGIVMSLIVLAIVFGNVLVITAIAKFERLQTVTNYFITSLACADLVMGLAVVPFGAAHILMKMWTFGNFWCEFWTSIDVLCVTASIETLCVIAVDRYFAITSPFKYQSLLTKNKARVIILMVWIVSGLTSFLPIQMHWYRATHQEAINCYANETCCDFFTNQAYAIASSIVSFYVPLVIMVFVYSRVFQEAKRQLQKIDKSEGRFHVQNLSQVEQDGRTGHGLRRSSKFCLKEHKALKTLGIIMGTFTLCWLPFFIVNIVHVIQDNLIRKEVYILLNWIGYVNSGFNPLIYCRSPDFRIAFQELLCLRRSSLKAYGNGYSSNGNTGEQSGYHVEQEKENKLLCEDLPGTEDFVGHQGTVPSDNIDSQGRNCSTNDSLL
Gonadotropin-releasing hormone receptor (Homo sapiens), sequence (P30968 whole entry, looked up): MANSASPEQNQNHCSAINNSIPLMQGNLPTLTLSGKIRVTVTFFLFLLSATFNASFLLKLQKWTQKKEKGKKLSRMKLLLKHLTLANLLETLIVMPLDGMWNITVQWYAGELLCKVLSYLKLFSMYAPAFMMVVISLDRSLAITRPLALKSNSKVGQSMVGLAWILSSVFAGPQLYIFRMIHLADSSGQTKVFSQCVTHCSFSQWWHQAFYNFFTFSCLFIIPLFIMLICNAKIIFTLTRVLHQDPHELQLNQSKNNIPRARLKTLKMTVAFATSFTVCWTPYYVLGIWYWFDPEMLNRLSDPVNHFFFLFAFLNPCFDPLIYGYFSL
D(2) dopamine receptor (Homo sapiens), sequence (P14416 whole entry, looked up): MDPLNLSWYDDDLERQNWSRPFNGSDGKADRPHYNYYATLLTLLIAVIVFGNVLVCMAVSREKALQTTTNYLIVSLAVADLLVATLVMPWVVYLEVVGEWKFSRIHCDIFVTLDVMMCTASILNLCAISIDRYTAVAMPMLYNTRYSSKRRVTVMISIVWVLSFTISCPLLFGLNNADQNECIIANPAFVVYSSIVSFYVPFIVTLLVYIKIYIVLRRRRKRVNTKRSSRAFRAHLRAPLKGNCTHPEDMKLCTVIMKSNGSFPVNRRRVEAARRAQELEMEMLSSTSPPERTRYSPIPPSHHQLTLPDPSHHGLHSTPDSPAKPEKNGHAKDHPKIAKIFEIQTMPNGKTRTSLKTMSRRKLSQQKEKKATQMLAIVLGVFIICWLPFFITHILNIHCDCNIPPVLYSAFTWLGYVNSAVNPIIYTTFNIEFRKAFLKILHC
Muscarinic acetylcholine receptor M1 (Homo sapiens), sequence (P11229 whole entry, looked up): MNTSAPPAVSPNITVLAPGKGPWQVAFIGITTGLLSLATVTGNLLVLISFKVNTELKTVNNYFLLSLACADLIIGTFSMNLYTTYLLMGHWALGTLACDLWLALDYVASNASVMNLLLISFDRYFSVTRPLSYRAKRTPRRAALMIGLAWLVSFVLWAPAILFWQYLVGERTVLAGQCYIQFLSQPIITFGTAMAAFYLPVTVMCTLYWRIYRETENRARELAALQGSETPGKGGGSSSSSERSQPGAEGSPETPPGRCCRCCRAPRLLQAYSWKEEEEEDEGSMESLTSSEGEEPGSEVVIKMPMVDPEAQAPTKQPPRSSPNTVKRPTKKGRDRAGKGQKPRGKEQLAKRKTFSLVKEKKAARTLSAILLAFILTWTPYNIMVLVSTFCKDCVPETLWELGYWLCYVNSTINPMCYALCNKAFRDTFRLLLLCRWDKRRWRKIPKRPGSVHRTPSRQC
5-hydroxytryptamine receptor 2A (Homo sapiens), sequence (P28223 whole entry, looked up): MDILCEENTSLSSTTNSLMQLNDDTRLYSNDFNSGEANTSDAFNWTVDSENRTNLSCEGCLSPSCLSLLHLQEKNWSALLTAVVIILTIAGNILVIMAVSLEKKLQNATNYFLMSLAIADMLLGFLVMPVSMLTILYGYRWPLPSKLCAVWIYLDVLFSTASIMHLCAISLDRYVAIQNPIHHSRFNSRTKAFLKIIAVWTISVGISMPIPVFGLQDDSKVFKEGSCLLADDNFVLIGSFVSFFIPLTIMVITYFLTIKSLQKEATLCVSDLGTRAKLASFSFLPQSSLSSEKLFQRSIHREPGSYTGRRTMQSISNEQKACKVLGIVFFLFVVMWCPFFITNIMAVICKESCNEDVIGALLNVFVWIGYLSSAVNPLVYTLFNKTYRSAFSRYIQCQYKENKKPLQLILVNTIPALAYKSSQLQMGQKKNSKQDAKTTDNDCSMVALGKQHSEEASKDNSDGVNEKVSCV
KiSS-1 receptor (Homo sapiens), sequence (Q969F8 whole entry, looked up): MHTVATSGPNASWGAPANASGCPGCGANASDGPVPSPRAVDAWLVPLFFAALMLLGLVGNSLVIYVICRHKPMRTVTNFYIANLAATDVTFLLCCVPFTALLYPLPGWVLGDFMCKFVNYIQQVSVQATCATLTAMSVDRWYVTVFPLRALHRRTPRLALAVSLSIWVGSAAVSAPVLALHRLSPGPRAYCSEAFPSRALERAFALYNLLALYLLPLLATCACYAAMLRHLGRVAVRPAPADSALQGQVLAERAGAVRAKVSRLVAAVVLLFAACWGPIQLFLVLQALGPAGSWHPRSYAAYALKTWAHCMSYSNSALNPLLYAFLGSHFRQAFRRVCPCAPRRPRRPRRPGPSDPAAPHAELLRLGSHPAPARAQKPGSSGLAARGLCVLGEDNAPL

CCOC(=O)CN
inactive: all assays above

CSc1nnc(C(C)(C)C)c(=O)[nH]1
inactive: all assays above

O=C(Cn1ccnc1[N+](=O)[O-])NCc1ccccc1
inactive: all assays above

ClCCCl
inactive: all assays above

Cc1nc2ccccc2s1
inactive: all assays above

Cc1cnccn1
inactive: all assays above

CC(C)C(=O)c1ccccc1
inactive: all assays above
